This is an account of results in PubChem BioAssay AID1986 (Sanford-Burnham Center for Chemical Genomics, 2009).

A short description of the assay: cell-free HIV fusion peptide-binding blockers – biochemical, uHTS, fluorescence dequenching, primary screen (AID 1986). The conditions noted are these: 30 min, stronger effect = higher value.
The mark [1] stands for this setting: measured here: repeat confirmation average inhibition, at 18.6 µM.

In all, about 290,000 compounds went through this assay and about 890 (0.31%) were called active. No stated cut-off is given here; in the data, active means inhibition mostly above about 52% (no sharp cut-off); inactive means mostly below about 76%. The sample as a whole holds a higher share of actives than the screen did.

As for `CCCCn1c(=O)c(C(=O)NCc2ccco2)c(O)c2ccccc21`, the inhibition (at 20 µM) was 4.7% (inactive).

On to `N#CC(C#N)=Cc1ccc(N2CCCC2)cc1`, for which the inhibition (at 20 µM) was 11.8% (inactive).

With `CNc1ccc2nc3ccccc3[n+](C)c2c1`, for the setting “at 20 µM”, the inhibition was 20.9% (inactive).

In the case of `Cc1cc(C)cc(-n2c(O)c(C=Nc3ccc(N4CCOCC4)cc3)c(=O)[nH]c2=S)c1`, the inhibition (at 20 µM) is 23.1% (inactive).

Consider `c1ccc(-c2[nH]c[n+](CC3CO3)c2-c2ccccc2)cc1` (configuration not stated), for which the inhibition (at 20 µM) was 12.3% (inactive).

Regarding `C[C@]12CCC3C(CCC4=C/C(=N/OCC(=O)NC(CCC(=O)O)C(=O)O)CC[C@@]43C)C1CCC2O` (some centres not stated), for the setting “at 20 µM”, the inhibition was 3.9% (inactive).

Take `Cc1cc(C)cc(N2C(=O)/C(=C\c3ccc(N4CCN(C)CC4)o3)C(=O)NC2=S)c1`: where the note is “at 20 µM”, the inhibition was 149% (inactive).

For `Cc1cccc(-n2c(O)c(C=Nc3ccc(Br)cn3)c(=O)[nH]c2=O)c1`, where the note is “at 20 µM”, the inhibition was 144% (inactive).

Take `Cc1cccc(OCC(=O)N2CCN(Cc3ccc([N+](=O)[O-])cc3)CC2)c1`: for the setting “at 20 µM”, the inhibition was -1.3% (inactive).

As to `O=c1[nH]c(=O)n(-c2ccccc2)c(O)c1/C=C/C=Nc1ccccc1`, where the note is “at 20 µM”, the inhibition is 147% (inactive).

`CCCCn1c(O)c(C(C)=NCCc2c[nH]c3ccccc23)c(=O)[nH]c1=O`: the inhibition (at 20 µM) is 0.5% (inactive).

Consider `CN1C(=O)C(=Cc2ccc(N3CCCCC3)o2)C(=O)N(C)C1=S`, for which the inhibition runs as follows: (at 20 µM) 103% (active); under setting [1], 52.4%.

In the case of `NCCCC(=O)OC1N=C(c2ccccc2Cl)c2cc(Br)ccc2NC1=O` (configuration not stated), where the note is “at 20 µM”, the inhibition was -0.8% (inactive).

In the case of `CN1C(=O)C(=Cc2ccc(N3CCCCCC3)o2)C(=O)N(C)C1=S`, under “at 20 µM”, the inhibition is 149% (inactive).

On to `O=C(CCc1nnc2ccc(NCc3ccccc3Cl)nn12)N1CCC2(CC1)OCCO2`, for which the inhibition (at 20 µM) was 1% (inactive).

Turning to `COc1cc(C(=S)N2CCOCC2)cc(OC)c1OC(=O)Cc1ccccc1`, for the setting “at 20 µM”, the inhibition was -1.3% (inactive).

As for `CN1C(=O)C(=Cc2ccc(N3CCOCC3)o2)C(=O)N(C)C1=O`, the inhibition is, setting by setting: (at 20 µM) 69.4% (active); under setting [1], 81.3%.

Consider `Cc1ccc(-n2c(O)c(/C=C/C=Nc3ccccc3)c(=O)[nH]c2=O)cc1`, for which the inhibition (at 20 µM) is 74.3% (active).

As to `O=C1NC(=O)N(c2ccccc2)C(=O)/C1=C\c1ccccc1[N+](=O)[O-]`, the inhibition (at 20 µM) was 3.7% (inactive).

Regarding `Cc1ccc(-n2c(O)c(/C=N/c3ncc(Br)cc3Br)c(=O)[nH]c2=O)cc1`, the inhibition by setting is: (at 20 µM) 64% (inactive); under setting [1], 2.3%.

In the case of `Cc1ccc(N2C(=O)NC(=O)C(CCc3ccccn3)(Cc3cccc(Cl)c3Cl)C2=O)cc1` (configuration not stated), the inhibition (at 20 µM) is 0.2% (inactive).

Consider `CN1CCN(c2ccc(Cl)cc2N)CC1`, for which, where the note is “at 20 µM”, the inhibition is 0.1% (inactive).

With `O=c1[nH]c(=S)n(-c2ccc(Br)cc2)c(O)c1C=Nc1ccc(N2CCOCC2)cc1`, the inhibition (at 20 µM) was 24.5% (inactive).

Regarding `O=C(CNC(=O)c1ccc(Br)cc1)Nc1ccc(Br)cc1C(=O)c1ccccc1`, the inhibition (at 20 µM) was 1.3% (inactive).

For `Cc1cc(N2CCCC2)ccc1C=C(C#N)C#N`, for the setting “at 20 µM”, the inhibition was 80.3% (active).

For the compound `CN1C(=O)C(=Cc2ccc(N3CCOCC3)o2)C(=O)N(C)C1=S`, the inhibition (at 20 µM) is 144% (inactive).

As to `CN1CCN(c2ccc(/C=C3\C(=O)NC(=S)N(c4cccc(Br)c4)C3=O)o2)CC1`, the inhibition (at 20 µM) is 53.7% (active).

With `O=c1[nH]c(=S)n(-c2ccc(Cl)cc2)c(O)c1C=Nc1ccc(N2CCOCC2)cc1`, the inhibition is 102% (active) (at 20 µM) and 80.1% under setting [1].

`CCCCn1c(=O)c(C=Nc2cccnc2Cl)c(O)n(CCCCl)c1=O`: where the note is “at 20 µM”, the inhibition was 37.8% (inactive).

Consider `O=C(/C=C/c1c[nH]c2ccccc12)c1c(O)n(CCc2ccccc2)c(=O)[nH]c1=O`, for which the inhibition (at 20 µM) was 148% (inactive).

With `CN(C)C(=O)Oc1ccc(Cl)c2cccnc12`, where the note is “at 20 µM”, the inhibition was 3.9% (inactive).

With `O=c1c(C=Nc2cccnc2Cl)c(O)n(CCCCl)c(=O)n1C1CCCCC1`, the inhibition (at 20 µM) is 71% (active).

Consider `CCOC(=O)N(CC)c1ccc(C(O)(C(=O)OC)C(F)(F)F)cc1` (configuration not stated), for which the inhibition (at 20 µM) is 1.2% (inactive).

Turning to `Cc1cc(N2CCCCC2)ccc1C=C1C(=O)N(C)C(=S)N(C)C1=O`, the inhibition (at 20 µM) is 17.8% (inactive).

For `CCC(=O)N1CC(=O)Nc2ccc(Cl)cc2C1c1ccc(F)cc1` (configuration not stated), the inhibition (at 20 µM) was -1.6% (inactive).

On to `CCCC[N+]12CCC(CC1)C(=C(c1ccccc1)c1ccccc1)C2`, for which, under “at 20 µM”, the inhibition is 1.1% (inactive).

In the case of `Cc1cccc(N2C(=O)/C(=C/c3ccc(N4CCN(C)CC4)o3)C(=O)NC2=S)c1C`, the inhibition (at 20 µM) was 13.2% (inactive).

For the compound `Cc1cc(C=C(C#N)C#N)ccc1N1CCCC1`, the inhibition (at 20 µM) is 40.1% (inactive).

On to `Clc1cccc(N2CCNCC2)n1`, for which, for the setting “at 20 µM”, the inhibition was 0.9% (inactive).

Consider `CC(=NCC1CCCO1)c1c(O)n(C)c(=O)n(C)c1=O` (configuration not stated), for which the inhibition (at 20 µM) was -2.1% (inactive).

In the case of `Cn1c(O)c(/C=C/C=Nc2ccccc2)c(=O)n(C)c1=O`, the inhibition was 52.8% (inactive) (at 20 µM) and 27.8% under setting [1].

Turning to `CCCCn1c(O)c(C(=O)/C=C/c2c[nH]c3ccccc23)c(=O)[nH]c1=O`, where the note is “at 20 µM”, the inhibition is 97.6% (active).

`COc1cc(OC)c(C=O)c(OC(=O)N(C)C)c1`: the inhibition (at 20 µM) was 0.7% (inactive).

`CCN1C(=O)C(=Cc2ccc(N3CCOCC3)o2)C(=O)N(CC)C1=S`: the inhibition (at 20 µM) is 136% (inactive).

`CC(=O)NNC(=O)CN1C(=O)CN=C(c2ccccc2)c2cc(Br)ccc21`: the inhibition (at 20 µM) is 2.1% (inactive).

For the compound `C=CCn1c(=O)c(C=Nc2cccnc2Cl)c(O)n(CCCC)c1=O`, the inhibition is 119% (inactive) (at 20 µM) and 1.7% under setting [1].
